# Values joined by “and” are separate entries in the source; they are usually repeats but may differ in a detail not shown here. Equal entries are not always repeated. Compounds without any hit were thinned out: in the full panel of roughly 83,000, 20% have a hit.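 Interpretation: 100, growth as untreated; towards 0, rising growth inhibition; 0, no net growth; 0 to -100, cell death. Compounds scoring below 10 were considered active.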 The source holds several records for some structures; these can differ, active in one and inactive in another. Active and inactive are the calls of the source.
# System: A498 renal
# Test: NCI-60 one-dose screen, 48 h (100 = growth as untreated, 0 = no growth, -100 = all killed)
# Settings: 10 µM unless noted
# Description: Growth inhibition of the A498 human tumor cell line is measured as a screen for anti-cancer activity. Cells are grown in 96 well plates and exposed to the test compound for 48 hours. Compounds are tested at a single concentration, which is 10^-5 M for most compounds. The reported endpoint is percent growth (GI% or GIPRCNT), where numbers from 0 - 100% represent growth inhibition, and numbers from -100% - 0 represent cell death. For example, a value of 40 represents 60% growth inhibition. A value of 0 means no net growth occurred over the course of the experiment. A value of -40 indicates 40% of cells at the beginning of the experiment died by the end of the experiment. A value of -100 means all cells are dead at the end of the experiment.
# NCI-60 Human Tumor Cell Lines Screen was performed using the standard one-dose NCI protocol, which is described in more detail at https://dtp.cancer.gov/discovery_development/nci-60/default.htm.
# Compounds with GIPRCNT values below 10 were considered active. Activity score was based on GIPRCNT using the following formula: […]
# Score is 0 for GIPRCNT values of 100 or above, 50 for GIPRCNT values of 0, and 100 for GIPRCNT values of -100.
row,SMILES,growth
1,c1ccc2cc(C[n+]3ccn(Cc4ccc5ccccc5n4)c3)ccc2c1,49.1% (inactive) and 61.6% (inactive)
2,CC(=O)Nc1cccc2c1CCCC2,97.8% (inactive) and 121% (inactive)
3,CCC(C)C1(C2CCCC2)NC(=O)NC1=O (stereo not given),108% (inactive) and 81.8% (inactive)
4,COc1ccc(CCN(C)CCCC(C#N)(c2ccc(OC)c(OC)c2)C(C)C)cc1OC (stereo not given),56.5% (inactive) and 96.5% (inactive) and 75.5% (inactive)
5,Cc1ccc(NCSc2ccc(Cl)cc2)cc1,62.5% (inactive) and 66.3% (inactive)
6,CCN(CC)CCC(CNc1ccnc2cc(Cl)ccc12)c1ccc(OC)cc1 (stereo not given),38.2% (inactive) and 28.7% (inactive)
7,Nc1ccc2ccc(N)cc2c1,100% (inactive)
8,CCCCCN(CCCCC)CC(O)c1cc2c(c3ccccc13)CCCC2 (stereo not given),108% (inactive) and 39.3% (inactive)
9,CN1CCN(CCC=C2c3ccccc3Sc3ccc(S(=O)(=O)N(C)C)cc32)CC1,73.5% (inactive) and 62.1% (inactive)
10,Cc1nn(-c2ccccc2)nc1C(=O)Nc1ccccc1C(=O)NCC1CC1,107% (inactive) and 92.8% (inactive)
11,COc1ccc(NC(=S)Nc2ccccn2)cc1,83% (inactive)
12,CC1CCCc2sc3nc(NNC(=O)c4cnccn4)n(-c4ccccc4)c(=O)c3c21 (stereo not given),27.8% (inactive)
13,CCCCCCCCCCCCOc1ccccc1C=O,116% (inactive)
14,COc1ccc(Cn2c(NCCN=C(N)N)nc(=O)n(Cc3ccc(F)cc3)c2=O)cc1,92.1% (inactive) and 97.1% (inactive)
15,COc1cc2c(Nc3ccc(Cl)c(Cl)c3F)ncnc2cc1OCC1C[C@@H]2CN(C)C[C@@H]2C1 (stereo not given in full),-95.7% (active) and -81.6% (active)
16,O=CC(O)C(O)C(O)CO (stereo not given),94.8% (inactive) and 109% (inactive)
17,COc1ccc(/C(C#N)=C/c2ccccn2)cc1,93.2% (inactive) and 122% (inactive)
18,N/C(=N\N=C\c1ccc2c(c1)OCO2)N/N=C\c1ccc2c(c1)OCO2,121% (inactive) and 85.9% (inactive)
19,COc1ccc2ccccc2c1/C=N/N1CCCCC1,89% (inactive)
20,O=C(Nc1ccc(Br)cc1)c1cc(Br)ccc1O,-12.7% (active) and -34.6% (active)

row,SMILES,growth
1,NCCSC(C[N+](=O)[O-])c1ccccc1Cl (stereo not given),36% (inactive)
2,Oc1ccc(/C=C/c2ccccc2)cc1,83.1% (inactive) and 59.4% (inactive)
3,Nc1ccccc1SC1CC(=O)N(c2cccc3ccccc23)C1=O (stereo not given),88.8% (inactive)
4,Nc1nc2ncc(CNc3ccc(C(=O)N[C@@H](CCc4nn[nH]n4)C(=O)O)cc3)nc2c(=O)[nH]1,105% (inactive) and 92.2% (inactive)
5,COc1cc2nc(N3CCN(C(=O)C4COc5ccccc5O4)CC3)nc(N)c2cc1OC (stereo not given),105% (inactive) and 94.2% (inactive) and 101% (inactive)
6,O=[N+]([O-])c1ccc(-n2[nH]nnc2=S)cc1,95.1% (inactive)
7,O=C(Nc1cccc(-n2ccc3c(NC(=O)c4ccccc4)nccc32)c1)c1ccc(Cl)c(C(F)(F)F)c1,15.3% (inactive) and 75.5% (inactive)
8,c1ccc(NCc2ccc3c(c2)OCO3)cc1,101% (inactive) and 86.9% (inactive)
9,COC(=O)/C=C/c1cc(O)c2c(c1)C(C(=O)OC)C(c1ccc(O)c(O)c1)O2 (stereo not given),18.2% (inactive) and 6.71% (active)
10,CC(=O)NC(Cc1ccccc1)C(=O)Oc1ccc2ccccc2c1 (stereo not given),130% (inactive) and 97.2% (inactive)
11,CC(/C=N/N1C(=O)c2ccccc2C1=O)c1ccccc1 (stereo not given),98% (inactive)
12,Cc1ccc(-c2noc(CC(=O)c3ccc([N+](=O)[O-])cc3)n2)cc1,86.7% (inactive)
13,Cc1cc(=O)[nH]c(O)c1C#N,114% (inactive) and 111% (inactive)
14,O=C(O)c1cc(C(=O)O)cc([N+](=O)[O-])c1,103% (inactive)
15,O=C(O)CCCCc1ccc([N+](=O)[O-])cc1,84.4% (inactive) and 127% (inactive)
16,COc1cc2nc(N3CCC[C@@H](NC(=O)C4COc5ccccc5O4)C3)nc(N)c2cc1OC (stereo not given in full),99.4% (inactive) and 83.5% (inactive)
17,Cc1cc(C)c(N)c(Br)c1,134% (inactive) and 88.8% (inactive)
18,COc1cc(C(=O)c2ccc3c(c2)OCO3)cc(OC)c1OC,6.18% (active)
19,O=C(N/N=C/c1cccc2ccccc12)C1CC1,102% (inactive)
20,O=[N+]([O-])c1ccccc1/C=N\Nc1ccccc1,79.7% (inactive) and 70.1% (inactive)
